Source: PubChem
Rango complex inh – qHTS Assay for Inhibitors of Rango (Ran-regulated importin-beta cargo) - Importin beta complex formation; 340,000 compounds, 0.031% hits; Rango CFP/YFP FRET sensor + importin beta, 45 min; Potency, µM (highest dose often 92.2 µM), for the others: at the highest dose inhibition of complex formation; Importin subunit beta-1 (Homo sapiens), Q14974; calls by dose curve;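 note: potency is the fitted concentration of half-maximal effect; 0% = DMSO wells and 100% = buffer wells lacking importin beta; nearly all actives have a fitted effect of over 15% in size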
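FRET biosensor (snurportin 1 IBB flanked by EYFP and cerulean), 50 nM, with compound 5 min, then 0.125 microM importin beta in PBS, 1 mM DTT, 0.02% Tween-20, 0.1% BSA. CFP/YFP ratio read after 45 min at room temperature; pre-read flags interference.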
PI5P4K alpha inh – qHTS for Inhibitors of phosphatidylinositol 5-phosphate 4-kinase (PI5P4K); PI5P4Kalpha enzyme, ADP-Glo luminescence, 60 min; stronger effect = lower value; 330,000 compounds, 1.2% hits; AID 652105, 2013; Phosphatidylinositol 5-phosphate 4-kinase type-2 alpha (Homo sapiens), P48426; max response, %; active = max response of -50% or lower; inconclusive = between -30% and -50%; inactive = -30% or higher; note: value at the top dose of about 77 µM; % is set by controls: 0 for no effect and ±100 for the full control effect
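Reactions run in 0.038 M HEPES pH 7.4, 0.28 mM EGTA, 0.1% CHAPS and 5% DMSO, with PI5P4Kalpha, substrate, compound and 5 microM ATP final, one hour at room temperature. Readout is ADP-Glo luminescence.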
PLK1 PBD block – qHTS for Inhibitors of PLK1-PDB (polo-like kinase 1 - polo-box domain): Primary Screen; Serine/threonine-protein kinase PLK1 (Homo sapiens), P53350; Plk1 PBD binding of FITC phosphopeptide, fluorescence polarization; Potency, µM, inactives show max response, negative = inhibition, most hits filed as inhibitors; 360,000 compounds, 2.8% hits; AID 720504, 2013; note: potency is the fitted concentration of half-maximal effect; series mostly up to about 57 µM; % is set by controls: 0 for no effect and ±100 for the full control effect; nearly all actives have a fitted effect of over 65% in size
KAT2A inh – qHTS Assay for Inhibitors of GCN5L2; Histone acetyltransferase KAT2A (Homo sapiens), Q92830; GCN5L2 HAT assay, ThioGlo1 CoA-SH fluorescence; Potency, µM (doses to about 58.9 µM), for inactives: at the top dose activity change, negative = inhibition, most hits filed as inhibitors; 390,000 compounds, 0.21% hits; AID 504327, 2011; note: potency is the fitted concentration of half-maximal effect; % is set by controls: 0 for no effect and ±100 for the full control effect
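Titration-based screen in which CoA formation is detected via maleimide probe ThioGlo1 (50uM) turning fluorescent on thiol reaction; substrates H3(1-25) 75uM and acetyl-CoA 70uM, GCN5L2 20nM, 20 min incubation at room temperature.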
VDR inh – Inhibitors of the vitamin D receptor (VDR): qHTS; VDR-SRC2-3 peptide fluorescence polarization, 2 h; Potency, µM, for the others: max response, negative = inhibition, most hits filed as inhibitors; 400,000 compounds, 0.93% hits; note: potency is the fitted concentration of half-maximal effect; % is set by controls: 0 for no effect and ±100 for the full control effect
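Fluorescence polarization assay of small-molecule disruption of VDR binding to coregulator peptide SRC2-3. Compounds and controls pin-transferred, then read after 2 h incubation at ambient room temperature.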
Rango release inh – qHTS Assay for Inhibitors of RanGTP induced Rango (Ran-regulated importin-beta cargo) - Importin beta complex dissociation; Potency, µM (top dose mostly 46.1 µM), for inactives: at the top dose activity change, negative = inhibition; AID 540253, 2011; Biochemical FRET Rango-importin beta, RanGTP-induced dissociation; Snurportin-1 (Homo sapiens) + GTP-binding nuclear protein Ran (Homo sapiens) + Importin …; 340,000 compounds, 0.071% hits; calls by dose curve; note: potency is the fitted concentration of half-maximal effect; % of control where 0% means no effect; nearly all actives have a fitted effect of over 45% in size
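Compounds preincubate 5 min with complex of recombinant Rango and importin beta in PBS with 1 mM DTT. Ran (0.6 uM) loaded with 2 mM GTP plus 0.2 uM RCC1 starts dissociation; FRET is recorded 45 min later.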
* marks the source's active call; other numbers are inactive results; ? = inconclusive; . = no result shown. Only some compounds are listed: those with a hit (about 3.6% of all), similar ones and a draw of the others. Unless noted, calls come from the whole dose curve; as a rule, active = well fitted curve in the direction sought with a large enough effect; inconclusive = small, poorly fitted or top-dose-only effect, or another doubt; inactive = no such curve, though single readings can be large; an effect the other way counts as inactive or inconclusive.

SMILES	Rango complex inh	PI5P4K alpha inh	PLK1 PBD block	KAT2A inh	VDR inh	Rango release inh
S=c1[nH]nc(C2CCCCC2)n1/N=C/c1cccc(Br)c1	-2%	-5	-14%	17%	2%	17%
CCN(C(=O)Cn1c(=O)oc2cc(S(=O)(=O)N3CCCCCC3)ccc21)c1cccc(C)c1	.	.	.	-10%	12%	.
Cc1c(O)ccc2c(CC(=O)N[C@@H](Cc3ccc(O)cc3)C(=O)O)cc(=O)oc12	?	1	-18%	-9%	13%	?
COc1ccccc1CNC(=O)c1cc2ccc3ccc(C)[nH]c3c2n1	.	.	.	3%	8%	.
Cc1ccc(NC(=O)CN(CCc2ccccc2)S(=O)(=O)c2ccccc2)c(C)c1	.	.	.	-2%	-3%	.
O=C(O)CCCCn1c(SCC(=O)Nc2ccccc2C(F)(F)F)nc2ccsc2c1=O	0%	-99*	-3%	-3%	-6%	3%
CCC1=NN2C(=N)/C(=C/c3ccc(OS(=O)(=O)c4ccccc4)c(OC)c3)C(=O)N=C2S1	?	-26	19µM*	-10%	-25%	-20%
CCC(CC)c1nnc(NC(=O)c2ccco2)s1	-1%	0	21µM*	0%	2%	7%
CCN1CCN(C(c2ccc(SC)cc2)c2c(O)cc(C)n(Cc3ccco3)c2=O)CC1 (stereo unspecified)	.	.	.	-7%	-15%	.
Cc1ccc(NC(=O)CCc2c(C)nn(-c3ccc(N4CCOCC4)nn3)c2C)cc1C	-2%	-16	27µM*	-5%	-19%	1%
Cc1ccc2c(c1)C(=C(C#N)C#N)C(=O)N2CCN1CCCCC1	?	-11	?	?	12%	-8%
CCCCC(=O)NNC(=S)NC(=O)c1ccc([N+](=O)[O-])cc1	0%	-25	24µM*	?	?	7%
C=CCn1nc([N+](=O)[O-])nc1Sc1cccc2cccnc12	-2%	-3	7.5µM*	2%	?	5%
O=C(C1CCN(S(=O)(=O)c2ccccc2)CC1)N1CCN(c2ccccc2F)CC1	0%	1	-6%	-8%	3%	9%
CC1CCN(S(=O)(=O)c2cc(C(=O)NCCc3ccccc3)n(C)c2)CC1	.	.	.	-2%	9%	.
COc1ccc(-n2c(SCC(=O)N3CCC(C)CC3)nc3c([nH]c4ccccc43)c2=O)cc1	.	.	.	-3%	-3%	.
CN(CC(=O)Nc1cccc(F)c1)C(=O)Cn1c(=O)cnc2ccccc21	-2%	0	3%	-11%	4%	13%
CCCSC1=N/C(=C\C=C\c2ccco2)C(=O)S1	-1%	-67*	-19%	-23%	?	?
CCc1ccc(Nc2n[n+](-c3ccccc3)c(-c3ccc(SC)cc3)s2)cc1	4%	-22	?	-26%	-8%	11%
O=C(CSc1nccc(=O)[nH]1)N1N=C2/C(=C/c3ccco3)CCCC2C1c1ccco1 (stereo unspecified)	-2%	-58*	-17%	?	-10%	-14%
CCOC(=O)Cc1csc(NC(=O)CSc2nc3sc(C(=O)O)c(C)c3c(=O)[nH]2)n1	-2%	.	-14%	0%	-1%	-3%
